Test systems include T-47D breast; BT-549 breast; MDA-MB-435 melanoma; SW-620 colon; MCF7 breast; HCT-116 colon; HCC-2998 colon; KM12 colon.
Holding throughout (assay): NCI-60 one-dose screen, 48 h (100 = growth as untreated, 0 = no growth, -100 = all killed)
Holding throughout (settings): 10 µM unless noted

Structures are written as SMILES. About 83,000 compounds went through this panel and 20% of them were active in at least one assay; those are over-represented in the sample as a whole.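 Testing used 96-well plates and a 48-hour single-concentration exposure. Example: -40 means 40% of the starting cells died.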 A number with no mark means an inactive call. The source made the active and inactive calls. The calls were made as follows: active = growth percent below 10; inactive = the rest.

On to `Cc1nn(-c2ccccc2)c(-n2ccnc2)c1/C=N/Nc1nc(-c2ccc(Cl)c(Cl)c2)cs1`, for which the growth in the assay on T-47D breast was 28.7%; in the assay on BT-549 breast, 71.5%; in the assay with MDA-MB-435 melanoma it was 66.2%; with SW-620 colon it was 30.6%; in the assay on MCF7 breast, 17.1%; in the assay with HCT-116 colon, 0.896% (active). The growth was 63.5% in the assay on HCC-2998 colon and 66.7% in the assay with KM12 colon.

`C[C@]12CC[C@@H]3c4cc(OC(F)F)c(OS(N)(=O)=O)cc4CC[C@H]3[C@@H]1CC[C@@H]2O`: the growth in the assay with T-47D breast was 43.7%; in the assay on BT-549 breast it was 41.8%; in the assay on MDA-MB-435 melanoma, -70.8% (active); with SW-620 colon it was 28.1%; with MCF7 breast, 22.1%; with HCT-116 colon it was 21.3%. Also, the results for the growth with HCC-2998 colon and in the assay with KM12 colon were 16.2% and 12.2%, respectively.

On to `CSc1ncccc1C(=O)OCC(=O)Nc1oc(C)c2c(C)n[nH]c(=O)c12`, for which the growth in the assay with T-47D breast is 103%; in the assay on BT-549 breast, 99.1%; with MDA-MB-435 melanoma, 107%; in the assay on SW-620 colon, 105%; with MCF7 breast, 84%; in the assay on HCT-116 colon it was 109%. Besides, the growth is 113% in the assay on HCC-2998 colon and 103% in the assay on KM12 colon.

Regarding `O=c1c2cc(F)ccc2sc2c(N3CCNCC3)nc3ccc(F)cc3c12`, the growth was 22.2% with T-47D breast; 79.8% with BT-549 breast; -94.3% (active) in the assay on MDA-MB-435 melanoma; -84.4% (active) in the assay on SW-620 colon; -62.9% (active) in the assay on MCF7 breast; -61.2% (active) in the assay on HCT-116 colon. The values for the growth in the assay on HCC-2998 colon and in the assay on KM12 colon were -90.8% (active) and -78.4% (active), respectively.

Consider `O=c1c2cc(F)ccc2sc2c(NCCCNCCO)nc3ccc(F)cc3c12`, for which the growth was 70.2% with T-47D breast; 83.9% in the assay on BT-549 breast; -28.4% (active) in the assay on MDA-MB-435 melanoma; -39.7% (active) in the assay with SW-620 colon; 47.9% in the assay on MCF7 breast; -72.8% (active) in the assay with HCT-116 colon. Also, the figures for the growth in the assay on HCC-2998 colon and with KM12 colon were 1.69% (active) and 24.9%, respectively.

For the compound `CCOC(=O)c1cn2ncnc(Oc3ccc(NC(=O)NCCN(C)C)c(Cl)c3)c2c1C`, the growth was 45.8% with T-47D breast; 77.8% in the assay on BT-549 breast; 46.1% in the assay with MDA-MB-435 melanoma; 31.5% in the assay on SW-620 colon; 61.6% in the assay on MCF7 breast; 36.4% with HCT-116 colon. Also, the growth in the assay on HCC-2998 colon was 80.2%; in the assay with KM12 colon, 93.3%.

As to `CCCCCCNC(=O)Oc1ccc(/C(=C(\C)c2ccc(Cl)cc2)c2ccc(OCCN(CC)CC)cc2)cc1`, the growth with T-47D breast was 39.7%; with BT-549 breast it was 82.7%; in the assay on MDA-MB-435 melanoma, 65%; with SW-620 colon it was 18.2%; in the assay on MCF7 breast, 24.6%; in the assay with HCT-116 colon, 29.6%. Besides, the growth is 78.7% in the assay on HCC-2998 colon and 44.6% in the assay on KM12 colon.

Turning to `O=c1ccc(N=Nc2ccccc2)ccc1Cl`, the growth in the assay with T-47D breast is 42.4%; with BT-549 breast it was 135%; in the assay with MDA-MB-435 melanoma, 40.6%; in the assay with SW-620 colon it was -3.18% (active); in the assay with MCF7 breast, 17.6%; with HCT-116 colon it was 13.7%. Moreover, the growth was 35% in the assay with HCC-2998 colon and 74.6% in the assay with KM12 colon.

For the compound `O=C(CS(=O)c1oc(-c2cccs2)nc1S(=O)(=O)c1ccc(Br)cc1)c1ccccc1` (stereo not drawn), the growth with T-47D breast was 82%; with BT-549 breast, 97%; in the assay with MDA-MB-435 melanoma, 95%; in the assay on SW-620 colon, 97.7%; in the assay on MCF7 breast, 96.9%; in the assay with HCT-116 colon, 86.2%. The growth in the assay on HCC-2998 colon was 98.6%; with KM12 colon it was 102%.

On to `COc1cccc2c(=O)c3c(sc12)c(NCCCN)nc1ccccc13`, for which the growth with T-47D breast was 82.6%; in the assay with BT-549 breast, 90.4%; in the assay on MDA-MB-435 melanoma, 33.9%; in the assay with SW-620 colon it was -48.7% (active); with MCF7 breast it was 24.9%; with HCT-116 colon, -73.9% (active). Moreover, the values for the growth in the assay on HCC-2998 colon and in the assay on KM12 colon were -57.3% (active) and 13%, respectively.

In the case of `COc1ccc(C(=O)N=Nc2c(O)n(C)c3ccccc23)cc1`, the growth is 61.9% with T-47D breast; 103% with BT-549 breast; 103% with MDA-MB-435 melanoma; 97.3% with SW-620 colon; 61.3% with MCF7 breast; 99.7% in the assay on HCT-116 colon. Also, the results for the growth in the assay on HCC-2998 colon and in the assay with KM12 colon were 117% and 95.5%, respectively.

For `Cc1c(C(=O)/C=C/Nc2c(Cl)cc(S(N)(=O)=O)cc2Cl)sc2nc3ccccc3n12`, the growth is 97.8% with T-47D breast; 102% in the assay with BT-549 breast; 103% with MDA-MB-435 melanoma; 101% with SW-620 colon; 102% in the assay with MCF7 breast; 105% with HCT-116 colon. Moreover, the growth is 124% with HCC-2998 colon and 101% with KM12 colon.

On to `CCOC(=O)c1[nH]c(C)c(C(=O)OCc2ccccc2C#N)c1C`, for which the growth is 103% with T-47D breast; 50.5% in the assay with BT-549 breast; 9.9% (active) with MDA-MB-435 melanoma; 41.4% in the assay with SW-620 colon; 30.5% in the assay on MCF7 breast; 40.9% in the assay on HCT-116 colon. For the same compound, the growth was 64.3% in the assay on HCC-2998 colon and 42.8% with KM12 colon.

Turning to `COc1ccc(-c2nnc(COc3ccc(Cl)cc3Cl)o2)cc1OC`, the growth in the assay on T-47D breast was -10.5% (active); with BT-549 breast, 80.1%; with MDA-MB-435 melanoma it was 48.4%; in the assay with SW-620 colon, 40.6%; in the assay on MCF7 breast, 32.9%; in the assay on HCT-116 colon, 34.3%. Also, the growth in the assay on HCC-2998 colon was 95%; in the assay on KM12 colon, 58.9%.

Turning to `Cc1cc(=O)oc2cc(OC(=O)CN3CCN(C)CC3)ccc12`, the growth was 102% with T-47D breast; 114% in the assay with BT-549 breast; 100% with MDA-MB-435 melanoma; 96.2% in the assay with SW-620 colon; 93.1% in the assay with MCF7 breast; 95.8% in the assay on HCT-116 colon. For the same compound, the growth was 108% with HCC-2998 colon and 99.5% in the assay with KM12 colon.

Regarding `CNCCCNc1nc2ccccc2c2c(=O)c3cc(F)ccc3sc12`, the growth is 22.4% in the assay on T-47D breast; 86.7% in the assay with BT-549 breast; -85.3% (active) with MDA-MB-435 melanoma; -71.4% (active) in the assay with SW-620 colon; -44.8% (active) in the assay on MCF7 breast; -67% (active) with HCT-116 colon. Moreover, the growth with HCC-2998 colon is -88.3% (active); in the assay on KM12 colon it was -44.4% (active).

The record behind these values is PubChem BioAssay (NCI).
